Test results published in PubChem BioAssay.
The source made the active and inactive calls.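 How the source made its calls: active means visually confirmed hit in the image check and inhibition above 20%; inconclusive means visually confirmed hit but inhibition not above 20%; inactive means no visual hit in the image check.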

assay: endothelial E-selectin expression blockers – imaging, HUVEC, immunofluorescence, MLSMR starter and 10KST1 sets, primary screen (AID 487); conditions: HUVEC TNFalpha-induced E-selectin immunofluorescence imaging, at 2 µM; inhibition: stronger effect = higher value; nuclei count: measured here: cell number, toxicity;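 on inhibition: signal is fraction of cell area covered by stained E-selectin grains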;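 on nuclei count: 100% = median nuclei count of all wells on the same plate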

SMILES	nuclei count [%]	inhibition
CCCCNc1cc(C)oc(=O)c1C(C)=O	123	-81% (inactive)
COc1ccc2c(c1)C(=O)N(c1ccccc1OC)C(=O)C2	110	-22% (inactive)
Cc1ccc(S(=O)(=O)NCC(=O)N(CC(=O)NC2CCCCC2)Cc2ccco2)cc1	110	-54.4% (inactive)
CN(C)/C=C1\N=C(c2ccc3c(c2)OCO3)OC1=O	108	46.5% (inactive)
CCc1ccccc1NC(=O)CCc1nc(-c2ccc(C)cc2)no1	86.3	14.1% (inactive)
COc1ccc(CNC(=O)c2cnc3n(c2=O)CCS3)cc1	95.7	15.6% (inactive)
CCOC(=O)Cc1csc(NC(=O)CSc2nnc(C)n2C)n1	108	-8.1% (inactive)
NC(=O)NC(c1ccccc1)c1ccccc1F (stereo not given)	88.9	36.7% (inactive)
O=C(NCCN1CCOCC1)NC1(C(F)(F)F)Oc2ccc(Cl)cc2O1 (stereo not given)	118	-51.7% (inactive)
CCOc1ccc(Cn2nnc(C(=O)NCc3ccc(OC)cc3)c2N)cc1	100	-22.4% (inactive)
CC(=O)Nc1cccc(Oc2nc(C)cc(C)c2C#N)c1	124	-87% (inactive)
O=P1(O)C=C(c2ccccc2)NC(c2ccccc2)=C1	117	-48% (inactive)
Cc1cc2ccccc2c(=O)n1CC(=O)N(C)c1ccc(F)cc1	103	-74.2% (inactive)
COCCN(Cc1cc2cc3c(cc2n2nnnc12)OCO3)C(=O)c1ccccc1F	105	-63.4% (inactive)
c1coc(CN(Cc2cccs2)Cc2nnnn2C2CCCCC2)c1	97.7	-12.8% (inactive)
